“And” between values parts separate entries of the source, which are not always exact repeats. Identical values can stand only once. Records with an inconclusive call do not appear. Entries that show only a call come without a potency. The source holds several records for some structures; these can differ, active in one and inactive in another. The source made the active and inactive calls. Calls come from the whole dose curve; as a rule, active = well fitted curve in the direction sought with a large enough effect in the repeat runs; inconclusive = weak or mixed curves; inactive = no such curve, though single readings can be large; an effect the other way counts as inactive or inconclusive.
Assays:
[1] = A CellTox Green Cytotoxicity Assay to monitor cytotoxicity in HEK293 cells - 24 hour (AID 1224875); note: series mostly up to about 77 µM; nearly all actives have a fitted effect of over 45% in size
Summary of the method: (§1)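 Dead-cell fluorescence measured kinetically: asymmetric cyanine dye, HEK293, 600 cells/well, 5 h settle, 23 nL cpd/DMSO, 37 C, reads 0–40 h every 8 h.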

[2] = A CellTox Green Cytotoxicity Assay to monitor cytotoxicity in HepG2 cells - 16 hour (AID 1224876); note: nearly all actives have a fitted effect of over 45% in size; note: potency is the fitted concentration of half-maximal effect
Summary of the method: (§2)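 First, HepG2 cells (600/well) mixed with reagent were plated; second, after 5 h at 37 C they received compounds via pintool; third, fluorescence was measured at 0 h through 40 h at 8 h intervals.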

[3] = qHTS RealTime-Glo MT Cell Viability Assay in HepG2 cells - 32 hour (AID 1224877); note: nearly all actives have a fitted effect of over 55% in size; note: potency is the fitted concentration of half-maximal effect
Summary of the method: (§3)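 Real-time, nonlytic viability: 600 HepG2 cells/well mixed with NanoLuc enzyme plus prosubstrate; 5 h settle, compound (DMSO) added by pintool; luminescence monitored over 40 h at 37 C.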

[4] = A CellTox Green Cytotoxicity Assay to monitor cytotoxicity in HepG2 cells - 24 hour (AID 1224878); note: nearly all actives have a fitted effect of over 45% in size; note: potency is the fitted concentration of half-maximal effect
Summary of the method: as §2

[5] = A CellTox Green Cytotoxicity Assay to monitor cytotoxicity in HepG2 cells - 40 hour (AID 1224879); note: nearly all actives have a fitted effect of over 40% in size; note: potency is the fitted concentration of half-maximal effect
Summary of the method: as §2

[6] = qHTS RealTime-Glo MT Cell Viability Assay in HEK293 cells - 0 hour (AID 1224880); note: top concentration of the series differs between compounds; nearly all actives have a fitted effect of over 45% in size
Summary of the method: (§4)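 600 HEK293 cells per well, dispensed already mixed with RealTime-Glo MT reagents. Compound dosing came 5 h later. The same wells were read for luminescence at 0, 8, 16, 24, 32 and 40 h of exposure at 37 C.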

[7] = A CellTox Green Cytotoxicity Assay to monitor cytotoxicity in HEK293 cells - 32 hour (AID 1224881); note: nearly all actives have a fitted effect of over 40% in size; note: potency is the fitted concentration of half-maximal effect
Summary of the method: as §1

[8] = A CellTox Green Cytotoxicity Assay to monitor cytotoxicity in HepG2 cells - 0 hour (AID 1224882); note: nearly all actives have a fitted effect of over 35% in size; note: potency is the fitted concentration of half-maximal effect
Summary of the method: as §2

[9] = A CellTox Green Cytotoxicity Assay to monitor cytotoxicity in HepG2 cells - 32 hour (AID 1224883); note: nearly all actives have a fitted effect of over 50% in size; note: potency is the fitted concentration of half-maximal effect
Summary of the method: as §2

[10] = A CellTox Green Cytotoxicity Assay to monitor cytotoxicity in HEK293 cells - 8 hour (AID 1224884); note: nearly all actives have a fitted effect of over 35% in size; note: potency is the fitted concentration of half-maximal effect
Summary of the method: as §1

[11] = qHTS RealTime-Glo MT Cell Viability Assay in HepG2 cells - 16 hour (AID 1224885); note: nearly all actives have a fitted effect of over 50% in size
Summary of the method: as §3

[12] = qHTS RealTime-Glo MT Cell Viability Assay in HEK293 cells - 24 hour (AID 1224886); note: nearly all actives have a fitted effect of over 50% in size; note: potency is the fitted concentration of half-maximal effect
Summary of the method: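 Cells + reagent dispensed (600 cells/well, HEK293) → 5 h at 37 C/5% CO2 → 23 nL compound in DMSO pinned → 40 h at 37 C → luminescence read at 0, 8, 16, 24, 32, 40 h.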

[13] = qHTS RealTime-Glo MT Cell Viability Assay in HEK293 cells - 8 hour (AID 1224887); note: top concentration of the series differs between compounds; nearly all actives have a fitted effect of over 50% in size
Summary of the method: as §4

[14] = A CellTox Green Cytotoxicity Assay to monitor cytotoxicity in HEK293 cells - 16 hour (AID 1224888); note: nearly all actives have a fitted effect of over 35% in size
Summary of the method: as §1

[15] = qHTS RealTime-Glo MT Cell Viability Assay in HepG2 cells - 0 hour (AID 1224889); note: nearly all actives have a fitted effect of over 50% in size
Summary of the method: as §3

[16] = A CellTox Green Cytotoxicity Assay to monitor cytotoxicity in HepG2 cells - 8 hour (AID 1224890); note: nearly all actives have a fitted effect of over 45% in size; note: potency is the fitted concentration of half-maximal effect
Summary of the method: as §2

[17] = qHTS assay to identify small molecule antagonists of the estrogen receptor alpha (ER-alpha) signaling pathway using the BG1 cell line in the presence of 0.1 nM 17-beta-estradiol - cell viability counter screen (AID 1259241); note: nearly all actives have a fitted effect of over 40% in size
Summary of the method: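 VM7Luc4E2, 4,000 cells/well, phenol red-free medium + 10% charcoal-stripped FBS; 24 hr plating; cpd + 0.1 nM E2 final, 22 hr 37C/5% CO2; CellTiter-Fluor 30 min, fluorescence.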

[18] = qHTS assay to identify small molecule antagonists of the androgen receptor (AR) signaling pathway using the MDA cell line in the presence of 0.5 nM R1881 - cell viability counter screen (AID 1259242); note: nearly all actives have a fitted effect of over 45% in size
Summary of the method: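 qHTS format. MDA-kb2 (MMTV-luc, AR/GR responsive) + cpd + 0.5 nM R1881 final, 16 hr 37C/0% CO2 → CellTiter-Fluor 30 min → fluorescence intensity.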

[19] = target: Estrogen receptor (Homo sapiens) (UniProt P03372); assay: qHTS assay to identify small molecule antagonists of the estrogen receptor alpha (ER-alpha) signaling pathway using the BG1 cell line in the presence of 0.1 nM 17-beta-estradiol (AID 1259244); note: nearly all actives have a fitted effect of over 50% in size
Chain of Estrogen receptor (Homo sapiens) (P03372 whole entry, looked up): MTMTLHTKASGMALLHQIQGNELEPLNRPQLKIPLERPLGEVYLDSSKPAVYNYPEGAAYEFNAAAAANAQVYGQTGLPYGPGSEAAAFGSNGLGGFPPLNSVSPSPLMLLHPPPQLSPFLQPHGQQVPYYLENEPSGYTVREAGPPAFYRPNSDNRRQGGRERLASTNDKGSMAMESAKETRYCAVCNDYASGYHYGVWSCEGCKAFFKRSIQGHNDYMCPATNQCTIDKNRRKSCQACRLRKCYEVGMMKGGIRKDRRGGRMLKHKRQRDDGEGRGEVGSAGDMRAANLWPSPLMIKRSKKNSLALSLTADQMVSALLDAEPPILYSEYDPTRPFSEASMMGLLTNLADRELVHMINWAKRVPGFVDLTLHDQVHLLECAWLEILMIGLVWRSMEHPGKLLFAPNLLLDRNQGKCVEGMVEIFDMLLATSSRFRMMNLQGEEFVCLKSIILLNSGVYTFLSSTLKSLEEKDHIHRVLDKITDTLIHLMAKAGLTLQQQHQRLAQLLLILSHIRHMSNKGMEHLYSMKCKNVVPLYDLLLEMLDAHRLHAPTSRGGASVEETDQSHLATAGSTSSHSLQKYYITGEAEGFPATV
Summary of the method: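 Reporter is a stably transfected luciferase under four estrogen responsive elements in VM7Luc4E2 cells expressing native full-length ER-alpha; inhibition of 0.1 nM (final) 17beta-estradiol-driven signal over 22 h is read by luminescence.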

[20] = target: Androgen receptor (Homo sapiens) (UniProt P10275); assay: qHTS assay to identify small molecule antagonists of the androgen receptor (AR) signaling pathway using the MDA cell line in the presence of 0.5 nM R1881 (AID 1259243); note: nearly all actives have a fitted effect of over 50% in size
Chain of Androgen receptor (Homo sapiens) (P10275 whole entry, looked up): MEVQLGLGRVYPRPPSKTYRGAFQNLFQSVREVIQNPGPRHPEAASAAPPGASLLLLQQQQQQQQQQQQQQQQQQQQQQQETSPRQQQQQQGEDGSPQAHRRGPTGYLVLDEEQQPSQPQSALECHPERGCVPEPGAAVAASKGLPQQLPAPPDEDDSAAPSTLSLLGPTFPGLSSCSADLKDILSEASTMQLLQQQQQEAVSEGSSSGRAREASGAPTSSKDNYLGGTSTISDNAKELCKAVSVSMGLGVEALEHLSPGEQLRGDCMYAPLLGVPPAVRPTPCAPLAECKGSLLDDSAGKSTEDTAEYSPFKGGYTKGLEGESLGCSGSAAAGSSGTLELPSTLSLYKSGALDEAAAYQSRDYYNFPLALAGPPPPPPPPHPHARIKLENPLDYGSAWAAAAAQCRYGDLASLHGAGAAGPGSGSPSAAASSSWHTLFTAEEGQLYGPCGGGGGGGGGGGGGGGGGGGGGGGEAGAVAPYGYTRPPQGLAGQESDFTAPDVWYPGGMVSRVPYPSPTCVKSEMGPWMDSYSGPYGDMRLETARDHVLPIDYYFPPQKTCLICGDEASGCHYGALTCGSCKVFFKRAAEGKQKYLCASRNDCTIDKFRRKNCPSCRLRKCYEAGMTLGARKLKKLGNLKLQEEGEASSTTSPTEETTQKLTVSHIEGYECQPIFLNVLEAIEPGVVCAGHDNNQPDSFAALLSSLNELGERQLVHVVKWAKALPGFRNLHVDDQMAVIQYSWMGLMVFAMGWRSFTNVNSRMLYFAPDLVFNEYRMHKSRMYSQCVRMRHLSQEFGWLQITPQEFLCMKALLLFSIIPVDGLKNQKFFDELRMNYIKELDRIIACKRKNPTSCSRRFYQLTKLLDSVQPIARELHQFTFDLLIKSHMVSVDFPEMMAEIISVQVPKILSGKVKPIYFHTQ
Summary of the method: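 Antagonist mode quantitative HTS in MDA-kb2 MMTV-luciferase cells, agonist R1881 at 0.5 nM final, 16 hr exposure at 37C and 0% CO2, luminescent detection.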

Structure (SMILES)	Potency [1]	Potency [2]	Potency [3]	Potency [4]	Potency [5]	outcome [6]	Potency [7]	Potency [8]	Potency [9]	Potency [10]	Potency [11]	Potency [12]	Potency [13]	Potency [14]	Potency [15]	Potency [16]	Potency [17]	Potency [18]	Potency [19]	Potency [20]
O=C(O)c1nc(Cl)ccc1Cl	inactive	inactive	inactive	inactive	inactive	inactive	inactive	inactive	inactive	inactive	inactive	inactive	inactive	inactive	inactive	inactive	inactive	inactive	inactive	–
O=C(O)COc1ccc(Cl)cc1Cl	inactive	inactive	inactive	inactive	inactive	inactive	inactive	inactive	inactive	inactive	inactive	inactive	inactive	inactive	inactive	inactive	inactive	inactive	–	–
CNC	inactive	inactive	inactive	inactive	inactive	inactive	inactive	inactive	inactive	inactive	inactive	inactive	inactive	inactive	inactive	inactive	–	inactive	–	–
N#CS	inactive	inactive	inactive	inactive	inactive	inactive	inactive	inactive	inactive	inactive	inactive	inactive	inactive	inactive	inactive	inactive	–	inactive	–	–
CC[N+]1(C)CCCC1	inactive	inactive	inactive	inactive	inactive	inactive	inactive	inactive	inactive	inactive	inactive	inactive and 24.6 µM (active)	inactive	inactive	inactive	inactive	–	inactive	–	–
Cc1cc(Cl)ccc1OCC(=O)O	inactive	inactive	inactive	inactive	inactive	inactive	inactive	inactive	inactive	inactive	inactive	inactive	inactive	inactive	inactive	inactive	inactive	inactive	inactive	inactive
CC[N+](CC)(CC)CC	inactive	inactive	inactive	inactive	inactive	inactive	inactive	inactive	inactive	inactive	inactive	inactive	inactive	inactive	inactive	inactive	–	inactive	–	–
Nc1ccc(Cl)cc1	inactive	inactive	inactive	inactive	inactive	inactive	inactive	inactive	inactive	inactive	inactive	inactive	inactive	inactive	inactive	inactive	–	inactive	inactive	–
Cc1cc(Cl)ccc1N	–	inactive and 38.9 µM (active)	inactive	inactive and 38.9 µM (active)	inactive and 38.9 µM (active)	inactive	inactive and 38.9 µM (active)	inactive and 38.9 µM (active)	inactive and 38.9 µM (active)	inactive and 34.7 µM (active)	inactive	inactive	inactive	–	inactive	inactive and 43.6 µM (active)	–	inactive	–	–
COP(=O)(OC)OC=C(Cl)Cl	inactive	inactive	inactive	inactive	inactive	inactive	inactive	inactive	inactive	inactive	inactive	inactive	inactive	inactive	inactive	inactive	–	inactive	inactive	–
C=CCOC(Cn1ccnc1)c1ccc(Cl)cc1Cl (configuration not stated)	–	inactive	inactive	49.1 µM (active)	49.1 µM (active)	inactive	55.1 µM (active) and inactive	inactive	49.1 µM (active) and 54.9 µM (active)	inactive	inactive	24.6 µM (active)	inactive	inactive	inactive	inactive	–	inactive	–	–
CCCC[n+]1ccccc1C	inactive	inactive	inactive	inactive	inactive	inactive	inactive	inactive	inactive	inactive	inactive	inactive	inactive	inactive	inactive	inactive	–	inactive	–	–
CCCCCCCCCCCCn1cc[n+](C)c1	–	–	–	–	–	inactive	–	inactive	–	inactive and 55.9 µM (active)	–	–	inactive	–	inactive	44 µM (active) and inactive	–	–	–	–
CCCCn1cc[n+](C)c1C	inactive	inactive	inactive and 44.2 µM (active)	inactive	inactive	inactive	inactive	inactive	inactive	inactive	inactive	inactive	inactive	inactive	inactive	inactive	–	inactive	–	–

Reference: PubChem BioAssay (Tox21)
